TLR9-MyD88 block: blocks human TLR9 binding to MyD88 | Q9NR96+Q99836 | CHO BLA complementation TLR9-MyD88, CCF4 FRET ratio | inhibition, % at 4.98 µM | 340,000 compounds, 0.21% hits | AID 504734;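 active = inhibition above the mean over all tested compounds plus 3 SD, cut at about 21% in these data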;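 note: 0% = DMSO only wells and 100% = clavulanate BLA inhibitor control wells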
TLR4 MyD88 comp: blocks binding of human TLR4 to MyD88; 200,000 compounds, 0.18% hits; HeLa CL3-4 TLR4/MyD88 BLA complementation, FRET ratio; AID 861; inhibition, % at 8.4 µM; in the data active = inhibition above about 25%;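 note: 0% = vehicle and 100% = reference inhibitor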
Target sequence (O00206 whole entry, looked up): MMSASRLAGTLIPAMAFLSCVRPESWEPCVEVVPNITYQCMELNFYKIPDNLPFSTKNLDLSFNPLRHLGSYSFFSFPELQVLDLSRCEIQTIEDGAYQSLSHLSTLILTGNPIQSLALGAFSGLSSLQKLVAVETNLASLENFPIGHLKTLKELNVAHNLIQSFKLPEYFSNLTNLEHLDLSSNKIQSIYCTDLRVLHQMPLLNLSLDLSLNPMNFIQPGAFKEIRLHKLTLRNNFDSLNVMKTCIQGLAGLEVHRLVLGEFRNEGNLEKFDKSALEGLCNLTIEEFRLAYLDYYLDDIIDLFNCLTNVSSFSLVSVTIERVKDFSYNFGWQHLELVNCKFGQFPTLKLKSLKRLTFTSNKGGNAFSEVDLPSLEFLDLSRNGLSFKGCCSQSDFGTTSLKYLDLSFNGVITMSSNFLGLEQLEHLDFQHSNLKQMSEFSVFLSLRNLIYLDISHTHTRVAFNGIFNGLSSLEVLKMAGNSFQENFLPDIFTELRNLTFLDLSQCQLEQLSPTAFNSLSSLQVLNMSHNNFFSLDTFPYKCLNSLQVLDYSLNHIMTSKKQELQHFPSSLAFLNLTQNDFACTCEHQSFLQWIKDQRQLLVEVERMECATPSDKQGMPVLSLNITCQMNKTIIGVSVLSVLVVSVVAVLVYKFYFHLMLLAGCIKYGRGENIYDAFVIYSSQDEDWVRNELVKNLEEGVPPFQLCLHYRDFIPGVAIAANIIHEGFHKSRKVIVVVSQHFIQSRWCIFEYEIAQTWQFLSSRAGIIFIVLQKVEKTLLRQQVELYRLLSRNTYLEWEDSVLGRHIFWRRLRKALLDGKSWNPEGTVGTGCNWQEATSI
Target sequence (Q99836 whole entry, looked up): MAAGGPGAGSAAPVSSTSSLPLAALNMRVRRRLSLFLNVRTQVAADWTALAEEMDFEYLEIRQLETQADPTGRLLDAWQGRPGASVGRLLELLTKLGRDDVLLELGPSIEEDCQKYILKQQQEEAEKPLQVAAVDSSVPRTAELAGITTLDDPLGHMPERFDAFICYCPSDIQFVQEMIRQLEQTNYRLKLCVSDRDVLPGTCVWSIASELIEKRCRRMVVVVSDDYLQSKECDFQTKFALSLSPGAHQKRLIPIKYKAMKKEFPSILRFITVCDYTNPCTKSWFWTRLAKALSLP
ABCB6 inh MLPCN: blocks the human ABCB6 transporter. Q9NP58. K562-ABCB6 porphyrin accumulation, flow cytometry, 1 h; hits give low values. fluorescence ratio to DMSO, % at 10 µM. 360,000 compounds, 0.19% hits. AID 602162;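 active = fluorescence ratio to DMSO below 75%, the collection mean minus 3 SD; inconclusive = too few cells collected in the well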;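 note: signal is porphyrin accumulated inside mitochondria; 100% equals median channel fluorescence of DMSO control wells; lower ratio means ABCB6 inhibition with less porphyrin fluorescence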
Myeloid diff 2: compounds promoting myeloid differentiation | ER-HoxA9 myeloid progenitors, lysozyme-GFP differentiation, flow cytometry | calls only at 10 µM | 360,000 compounds, 1% hits | AID 624256;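 active = normalized GFP-positive differentiation at or above the plate's own cutoff, the solvent-only control mean plus 3 SD; inconclusive = no clear call, values can overlap the other calls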;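 note: cells exposed to compound for four days before flow analysis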
NOD2-RIPK2 inh: NOD2-RIPK2 protein interaction inhibition; O43353; inhibition, % at 4.98 µM; 360,000 compounds, 0.38% hits; AID 624267; CHO BLA complementation NOD2-RIPK2, CCF4 ratio; in the data active = inhibition above about 21%;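 note: 0% = vehicle only and 100% = reference blocker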
Active calls of the source: *; i = inactive; ? = inconclusive; · = no result given; + = active, no number. Shown are actives, neighbours in structure and some others; about 1.7% of the full set was active somewhere.

SMILES	TLR9-MyD88 block	TLR4 MyD88 comp	ABCB6 inh MLPCN	Myeloid diff 2	NOD2-RIPK2 inh
Cc1ccc(S(=O)(=O)NC2=C(N3CCN(c4ccccc4F)CC3)C(=O)c3ccccc3C2=O)cc1	5.4	-12.5	94.0	i	0.6
COc1cccc(N2CCN(CC(=O)C34CC5CC(CC(C5)C3)C4)CC2)c1	2.0	-14.1	95.0	i	-13.2
O=C(NCc1cccnc1)c1cc(C2CCCCN2S(=O)(=O)c2cccc3cccnc23)on1 (centres undefined)	·	·	96.0	i	-2.4
Cc1ccc(OC2=NS(=O)(=O)c3ccccc32)cc1	-1.4	-2.5	83.0	+	-5.2
C#CCOCCOCCOCCNc1nc(N2CCN(C(=O)CCCCCCCCCCNC(=O)[C@H](CCCCN)n3cc(C[C@@H](C)CC)nn3)CC2)nc(N2CCN(C(=O)CCCCCCCCCCNC(=O)[C@@H]([C@H](C)O)n3cc(C)nn3)CC2)n1	15.4	·	95.0	i	34.8*
Cc1[nH]c2ccccc2c1C(=O)C(=O)NCc1cccs1	-0.9	-3.1	99.0	i	-2.3
CCCN1C(=O)/C(=C/c2c(NCCCOC(C)C)nc3c(C)cccn3c2=O)SC1=S	0.5	-6.5	i	+	4.3
CC1=C(C(=O)Nc2cccc(C(=O)NC3CCCC(C)C3C)c2)SCCO1 (centres undefined)	-10.0	·	96.0	+	1.5
N#C/C(=C/c1ccc(N2CCCCC2)o1)C(=O)Nc1ccc(Cl)cc1	4.8	11.2	340.0	+	-8.3
O=C1c2cccc(O)c2C(=O)c2c(O)cccc21	·	-1.3	·	·	·
O=C(Nc1cccc(C(F)(F)F)c1)C1Cc2c(-c3cccc(F)c3)ccnc2O1 (centres undefined)	·	·	93.0	i	-0.8
CC(=O)c1ccc(Nc2nc(=O)c3cccnc3s2)cc1	8.3	5.0	103.0	i	-9.0
Cn1c(=O)n(C)c2cc(S(=O)(=O)Nc3cc(Cl)ccc3O)ccc21	-3.7	-3.8	106.0	i	-3.9
CCCCC(=O)N1CCCC(C(=O)OCC)C1 (centres undefined)	2.0	6.9	100.0	+	-15.0
CCN1CCCC1CNc1ccc(S(C)(=O)=O)cc1[N+](=O)[O-] (centres undefined)	3.5	·	90.0	i	-0.7
COCC(C)NCc1ccccc1C (centres undefined)	-0.8	1.7	195.0	i	-2.8
CCn1cc(S(=O)(=O)Nc2cc(C(=O)OC)ccc2C)cn1	-12.3	·	97.0	i	-2.6
CCCN1CCc2c(sc(NC(=O)c3ccc(S(=O)(=O)N4CCCC4)cc3)c2C(N)=O)C1	-11.3	·	111.0	+	-16.5
COC(=O)[C@@H]1C[C@@]2(O)[C@@H](O)[C@@H](O)[C@@H](O)C[C@H]2N1Cc1ccc(C(F)(F)F)cc1	7.8	·	97.0	i	0.9
O=C(Cc1ccc(Cl)cc1)NCCc1cnc[nH]1	-8.0	·	101.0	i	-6.0
Cc1nc2sccn2c(=O)c1S(=O)(=O)Nc1ccc(N2CCN(S(C)(=O)=O)CC2)cc1	6.4	·	100.0	i	-9.0
CCCCN1CCNC[C@@H]1Cc1ccc(O)cc1	-8.1	·	104.0	+	-0.8
Cc1[nH]c2ccccc2c1-c1nc2ccccc2[nH]c1=O	2.5	·	169.0	i	-8.8
Cn1nc(-c2ccc(C(=O)NCCO)cc2)c2ccccc2c1=O	0.8	·	102.0	i	7.9
O=C(NNC(=O)[C@@H]1CCCC[C@@H]1C(=O)O)Nc1ccccc1	-0.3	-28.1	102.0	i	-2.3
SMILES	TLR9-MyD88 block	TLR4 MyD88 comp	ABCB6 inh MLPCN	Myeloid diff 2	NOD2-RIPK2 inh
Cc1cc(C)nc(N/C(=N\S(=O)(=O)Cc2ccccc2)Nc2ccc(F)c(Cl)c2)n1	-6.2	-7.7	105.0	i	-1.2
CCCNC(=O)C(Cc1ccccc1)NS(=O)(=O)c1ccc2c(c1)c(=O)n(C)c(=O)n2C (centres undefined)	-3.3	6.2	96.0	i	-9.7
CNC(=O)/C(C#N)=C1/SC(Cc2ccc(F)cc2)C(=O)N1c1ccccc1 (centres undefined)	4.0	·	97.0	i	-5.5
CC(=O)Nc1ccc(NC(=O)CCNC(=O)c2ccccc2Cl)cc1	-3.3	·	93.0	i	-5.6
CN(C(=O)c1ccc(NC(=O)Cc2ccc(NC(=O)C3CCN(C(=O)CCc4ccccc4)CC3)cc2)cc1)C1CCCC1	-2.1	·	104.0	+	-9.6
Cc1ccc(C(=O)NCC(=O)NCc2ccc(Cl)cc2)s1	-10.4	·	101.0	i	2.5
COc1cc(NC(=S)N2CCN(C(c3ccccc3)c3ccccc3)CC2)cc(OC)c1	5.2	-7.5	84.0	+	-0.8
Cc1cccc(NC(=O)CN2C(=O)N/C(=C/c3ccc(C)s3)C2=O)c1	-3.4	-3.1	146.0	+	4.9
CCOc1ccc(OCCn2nnc3ccccc3c2=O)cc1	4.7	-3.1	104.0	i	0.6
COc1ccccc1NC(=O)Cn1nnc(-c2ccccc2NC(=O)c2ccco2)n1	-14.9	-13.4	93.0	i	3.1
CN1CCCC1CCNc1ccc2sc3ccccc3c(=O)c2c1 (centres undefined)	13.0	·	272.0	+	19.4
O=C(CSc1nnc(NC(=O)c2ccc(S(=O)(=O)N3CCOCC3)cc2)s1)Nc1ccccc1C(F)(F)F	-5.9	-7.2	99.0	i	-2.6
CCC(=O)NC1=C(Nc2ccc(N)cc2)C(=O)c2ccccc2C1=O	-6.2	·	104.0	+	-0.1
CC(C)C(=O)Nc1nc2c(c(=O)[nH]1)CCCC2	·	8.4	100.0	i	-15.3
CCOC(=O)Cc1csc(NC(=O)c2ccc(Br)o2)n1	-5.2	1.5	94.0	i	6.6
O=C(C1CC1)N1CCC(c2nc(-c3ccc(S(=O)(=O)N4CCCC4)cc3)no2)CC1	-5.4	0.1	97.0	i	-1.9
C=CCn1c(COc2ccc(F)cc2)nnc1SCC(=O)NC1CCS(=O)(=O)C1 (centres undefined)	-7.0	·	71.0*	i	-10.9
N#CCC(CNc1ncc(C(F)(F)F)cc1Cl)OC(=O)c1ccc(Cl)cc1 (centres undefined)	5.3	-2.6	97.0	i	-3.8
Cc1ccc(Cc2c(-c3ccco3)nc3c(C)cc(Br)cn23)cc1	·	·	99.0	+	7.2
COc1ccccc1CC1CC(=O)N(c2ccc([N+](=O)[O-])cc2)C1=O (centres undefined)	-3.5	·	95.0	i	1.2
Cc1ccc(NS(=O)(=O)c2cc([N+](=O)[O-])ccc2N/N=C/c2sc(N3CCOCC3)nc2-c2ccccc2)c(C)c1	6.3	·	i	+	2.8
O=C(Cn1ncc2c([nH]c3ccccc32)c1=O)Nc1ccc(CN2CCCCC2)cc1	11.8	·	97.0	+	-6.2
COc1ccc(Cc2nnc(Nc3ccccc3)s2)cc1Br	1.0	·	109.0	+	-1.7
CS(=O)(=O)NN1C(=O)c2ccccc2NC1c1c[nH]c2ccccc12 (centres undefined)	2.4	3.3	314.0	+	3.6
O=C(COc1ccc(S(=O)(=O)N2CCCCC2)cc1Cl)N1CCCC1	-19.2	·	171.0	+	1.3
CCc1ccc2nc3nc(C)cc(C)c3c(N)c2c1	-8.8	-11.2	122.0	+	-7.7
COc1ccc(OC)c(Nc2nc(-c3cccs3)cs2)c1	-10.3	4.4	104.0	i	2.7

Compound activity as filed in PubChem.
